Among the test systems are DU-145 prostate; K-562 leukemia; MALME-3M melanoma; MDA-MB-231 breast; RXF 393 renal; SF-268 CNS; SF-295 CNS; SF-539 CNS; UACC-257 melanoma; M14 melanoma.
What all share (experiment): NCI-60 one-dose screen, 48 h (100 = growth as untreated, 0 = no growth, -100 = all killed)
Settings in all cases: 10 µM unless noted

Our source for the growth values is PubChem BioAssay (NCI).

Structures are written as SMILES. Compounds without any hit were thinned out: in the full panel of roughly 83,000, 20% have a hit.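 The endpoint reported here, percent growth, reads 100 for growth as untreated, 0 for no net growth and -100 for all cells dead.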 Unmarked numbers belong to inactive results. Calls of active or inactive are those of the source. How the source made its calls: active means growth percent below 10; inactive means the rest.

As for `CCN(CC)C(=S)SC(SC(=S)N(CC)CC)C(=O)c1nnn(-c2ccc([N+](=O)[O-])cc2)c1C`, the growth is 104% with DU-145 prostate; 81% with K-562 leukemia; 94.3% in the experiment on MALME-3M melanoma; 95.1% in the experiment on MDA-MB-231 breast; 114% in the experiment with RXF 393 renal; 92.9% in the experiment on SF-268 CNS. Besides, the growth in the experiment with SF-295 CNS is 100%; with SF-539 CNS, 98.3%; in the experiment with UACC-257 melanoma it was 101%; with M14 melanoma, 96.9%.

In the case of `COc1cc(OC)cc(C2=C3CC[C@@H]4[C@H](CC[C@]5(C)C(=O)CC[C@@H]45)C3=CC3C(O)c4cccnc4N4C(=O)COC234)c1` (stereo not given in full), the growth in the experiment with DU-145 prostate was 110%; in the experiment with K-562 leukemia, 92.7%; with MALME-3M melanoma it was 103%; in the experiment with MDA-MB-231 breast it was 97.8%; in the experiment with RXF 393 renal it was 107%; in the experiment with SF-268 CNS it was 92.8%. The growth in the experiment with SF-295 CNS was 97.6%; in the experiment with SF-539 CNS, 102%; in the experiment on UACC-257 melanoma, 98.1%; in the experiment on M14 melanoma, 104%.

As for `CCOC(=O)Cn1c(O)c(N=Nc2ccc(S(N)(=O)=O)cc2)c2cc(Br)ccc21`, the growth was 78.7% in the experiment with DU-145 prostate; 65.4% in the experiment with K-562 leukemia; 79.5% in the experiment on MALME-3M melanoma; 67.6% in the experiment on MDA-MB-231 breast; 43.3% in the experiment with RXF 393 renal; 97.2% in the experiment on SF-268 CNS. Moreover, the growth in the experiment with SF-295 CNS is 96.8%; in the experiment with SF-539 CNS it was 16%; with UACC-257 melanoma it was 96.3%; with M14 melanoma, 87.8%.

For the molecule `O=C(NNc1nccc(Nc2ccc(S(=O)(=O)Nc3ccncc3)cc2)n1)c1ccccc1`, the growth with DU-145 prostate was 105%; in the experiment on K-562 leukemia it was 107%; in the experiment on MALME-3M melanoma, 103%; in the experiment on MDA-MB-231 breast, 90.9%; with RXF 393 renal it was 109%; in the experiment with SF-268 CNS, 95.3%. The growth in the experiment with SF-295 CNS is 104%; with SF-539 CNS, 115%; in the experiment on UACC-257 melanoma it was 107%; in the experiment on M14 melanoma it was 91.9%.

Turning to `COc1cccc(CNc2ncnc3c2ncn3C2OC(CO)C(O)C2O)c1O` (stereo not given), the growth with DU-145 prostate is 0.439% (active); in the experiment with K-562 leukemia it was 6.7% (active); with MALME-3M melanoma, -1.1% (active); with MDA-MB-231 breast it was -46% (active); in the experiment on RXF 393 renal, -13.3% (active); in the experiment on SF-268 CNS, 22.8%. The growth in the experiment on SF-295 CNS is -24.5% (active); in the experiment on SF-539 CNS, -3.39% (active); in the experiment with UACC-257 melanoma, 37.6%; in the experiment on M14 melanoma it was 18.5%.

On to `COc1ccc2c(O)c(/C=C3\N=Nc4ccccc43)oc2c1C[C@@H]1CCNC[C@H]1F`, for which the growth is 78.6% in the experiment on DU-145 prostate; -37.6% (active) in the experiment on K-562 leukemia; 52.9% in the experiment on MALME-3M melanoma; 15.4% in the experiment with MDA-MB-231 breast; 80.5% in the experiment on RXF 393 renal; 50.3% in the experiment on SF-268 CNS. Moreover, the growth with SF-295 CNS was 79.2%; with SF-539 CNS it was -82.9% (active); with UACC-257 melanoma, 77.2%; with M14 melanoma it was 51.6%.

Take `Nc1ncnc2c1N=C(c1ccc3c(c1)OCO3)CC(c1ccc([N+](=O)[O-])cc1)N2` (stereo not given): the growth in the experiment with DU-145 prostate is 96.8%; in the experiment on K-562 leukemia, 96.5%; with MALME-3M melanoma, 108%; in the experiment with MDA-MB-231 breast it was 55.9%; with RXF 393 renal it was 50.4%; in the experiment with SF-268 CNS, 86.2%. The growth in the experiment on SF-295 CNS is 296%; with SF-539 CNS, 86.8%; in the experiment with UACC-257 melanoma it was 77.8%; in the experiment with M14 melanoma, 92.2%.

Consider `CCCCCCCCCCCCCCCCCCOc1ccccc1CC(=O)OCC[N+]1(C)CCCC1`, for which the growth with DU-145 prostate was 45.4%; in the experiment on K-562 leukemia it was 27%; with MALME-3M melanoma, 31%; in the experiment on MDA-MB-231 breast, 4.95% (active); in the experiment with RXF 393 renal, -26.3% (active); in the experiment with SF-268 CNS it was 20.7%. The growth in the experiment with SF-295 CNS was 58%; with SF-539 CNS, 40.2%; with UACC-257 melanoma, 75.3%; in the experiment with M14 melanoma, 20.7%.

Take `COc1cccc(NC(=O)Cn2cc(CN3CCN(c4ccnc5cc(Cl)ccc45)CC3)nn2)c1`: the growth is 104% in the experiment on DU-145 prostate; 67.4% in the experiment on K-562 leukemia; 95.6% with MALME-3M melanoma; 73.9% in the experiment on MDA-MB-231 breast; 95% in the experiment with RXF 393 renal; 84.7% in the experiment on SF-268 CNS. The growth was 87.5% in the experiment on SF-295 CNS, 87.7% with SF-539 CNS, 102% in the experiment on UACC-257 melanoma and 104% in the experiment with M14 melanoma.

Turning to `CC[C@@H](C(=O)[C@@H](C)[C@@H](O)[C@H](C)[C@@H]1O[C@@H]([C@@H](CC)C(=O)NCCc2ccc(F)cc2)CC[C@@H]1C)C1O[C@]2(C=CC(=O)[C@]3(CC[C@@](C)([C@H]4CC[C@](O)(CC)[C@H](C)O4)O3)O2)[C@H](C)C[C@@H]1C` (stereo not given in full), the growth was 50.5% with DU-145 prostate; 17% with K-562 leukemia; 36% in the experiment on MALME-3M melanoma; 13.8% in the experiment with MDA-MB-231 breast; 42.7% in the experiment on RXF 393 renal; 24.2% in the experiment on SF-268 CNS. Further, the growth in the experiment on SF-295 CNS was 18.4%; with SF-539 CNS, 47.7%; in the experiment with UACC-257 melanoma, 43.5%; with M14 melanoma it was 25.4%.

In the case of `C=C1CC[C@@H]2[C@](C)(COC(C)=O)[C@H](OC(C)=O)CC[C@@]2(C)[C@@H]1CC(Sc1ccccc1)C1=CCOC1=O` (stereo not given in full), the growth in the experiment with DU-145 prostate is 16.4%; in the experiment with K-562 leukemia it was 3.95% (active); with MALME-3M melanoma, 16.8%; with MDA-MB-231 breast, 7.4% (active); with RXF 393 renal it was 5.01% (active); in the experiment with SF-268 CNS, 11.6%. Further, the growth with SF-295 CNS was 65.9%; in the experiment on SF-539 CNS, -43.6% (active); in the experiment on UACC-257 melanoma, 29.4%; in the experiment with M14 melanoma it was -4.19% (active).
